Active and inactive are the calls of the source.
Legend:
Albumin (Bos taurus) = Albumin (Bos taurus) (UniProt P02769); test: compounds binding labelled BSA control protein – biochemical, small-molecule microarray, Alexa647 label, 635/667 nm fluorescence, artefact control for SMM control protein annotation, profiling panel (AID 1118); settings: BSA-A647 binding, fluorescence 635 nm, higher = more signal;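 further: score merges 667 nm emission intensity and signal-to-noise per printed compound spot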
[1] = probe aXIP binding to arrayed compounds – biochemical, NeuroSMM set, 635/667 nm fluorescence, primary screen (AID 1119); settings: small-molecule microarray, higher = more signal, called active from +8 up or from −8 down;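 further: probe is the protein aXip251-270 applied at 1 µg/mL to compound-printed slides; binding of probe to printed compounds measured as 667 nm fluorescence plus signal to noise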
[2] = probe aNOTCH3 binding on compound microarray – biochemical, small-molecule microarray, 635/667 nm fluorescence, primary screen (AID 1120); settings: higher = more signal;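 further: probe is a biotin-tagged antibody raised against NOTCH3 rather than NOTCH3 protein; score merges spot fluorescence near 667 nm with spot signal to noise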
[3] = probe aNOTCH2 binding on compound microarray – biochemical, small-molecule microarray, 635/667 nm fluorescence, primary screen (AID 1121); settings: higher = more signal;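 further: score merges feature fluorescence read at 667 nm with its signal to noise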
[4] = target: Carbonic anhydrase 2 (Homo sapiens) (UniProt P00918); test: compounds binding carbonic anhydrase 2 – biochemical, small-molecule microarray, Alexa647-labelled CAII, profiling panel (AID 1122); settings: CAII-A647 binding fluorescence, higher = more signal
[5] = COS7 lysate on small-molecule microarray, probe aHis, 635 nm (AID 1123); settings: COS7 cell lysate, fluorescence, higher = more signal;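 further: z-score combines 667nm fluorescence intensity with signal-to-noise per printed compound spot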
[6] = probe aLAP1 signal on lysate-treated microarray – cell lysate, small-molecule microarray, COS7 lysate, primary screen (AID 1124); settings: probe aLAP1, fluorescence, higher = more signal;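 further: lysate comes from COS7 cells expressing LAP1 and is applied at 0.3 µg/mL; score merges spot fluorescence near 667 nm with signal-to-noise over triplicate slides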
Sam68 (KHDRBS1) = test: compounds binding KHDRBS1 protein – biochemical, small-molecule microarray, 635 nm fluorescence, primary screen (AID 1125); settings: higher = more signal;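 further: score merges 667 nm channel intensity with signal to noise over triplicate slides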
[7] = tested on: Chordin-like protein 2 (CHRDL2); test: compounds binding chordin-like 2 – biochemical, small-molecule microarray, 635 nm fluorescence, primary screen (AID 1126); settings: fluorescence 635 nm, higher = more signal;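 further: printed compound slides probed with Chrdl2 protein at 4 µg/mL for 1 h at 4 C; score merges 667 nm emission intensity with signal to noise over three replicate slides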
[8] = target: Concanavalin-A (Canavalia ensiformis) (UniProt P02866); test: compounds binding concanavalin A lectin – biochemical, small-molecule microarray, Alexa647 label, 635 nm, artefact control for SMM control protein annotation, primary screen (AID 1127); settings: ConA-A647 binding fluorescence, higher = more signal;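 further: z combines 667 nm emission intensity with signal-to-noise across three replicate slides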
[9] = compounds binding Alexa647 anti-His antibody – biochemical, small-molecule microarray, 635 nm fluorescence, artefact control for SMM control protein annotation, primary screen (AID 1128); settings: higher = more signal;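 further: score merges feature fluorescence with signal-to-noise for each printed compound spot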
[10] = tested on: Human papillomavirus type 1a E7 protein (residues 1-88); test: HPV1a E7 small-molecule binders, primary screen, biochemical, small-molecule microarray, residues 1-88, 635 nm (AID 1129); settings: small-molecule microarray binding, fluorescence 635 nm; higher = more signal
[11] = target: Focal adhesion kinase 1 (Homo sapiens) (UniProt Q05397); test: PTK2 protein binding on printed compound slides – biochemical, small-molecule microarray, 635/667 nm fluorescence, BSA, DTT, primary screen (AID 1130); settings: 635 nm fluorescence, higher = more signal;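 further: composite of spot emission at 667 nm and signal to noise over triplicate slides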
[12] = tested on: Fibrinogen (Alexa647-labelled); test: Alexa647-fibrinogen binding to printed small molecules – biochemical, small-molecule microarray, 635/667 nm fluorescence, artefact control for SMM control-protein annotation, profiling panel (AID 1131); settings: fibrinogen-A647 binding fluorescence, higher = more signal;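 further: z-score merges 667 nm fluorescence with per-spot signal-to-noise over triplicate slides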
[13] = target: Follistatin (Homo sapiens) (UniProt P19883); test: FST protein binding to printed compounds – biochemical, small-molecule microarray, 635/667 nm fluorescence, primary screen (AID 1132); settings: 635 nm fluorescence, higher = more signal
[14] = target: Fibroblast growth factor 2 (Homo sapiens) (UniProt P09038); test: basic fibroblast growth factor binding to printed compounds – biochemical, small-molecule microarray, 635/667 nm fluorescence, primary screen (AID 1133); settings: FGF2, fluorescence 635/667, higher = more signal
[15] = JC-1 mitochondrial potential readout, lung cancer cells – cell-based, A549, JC-1 fluorescence, basal, 24 h, 100 nL, profiling panel (AID 1138); settings: higher = more signal;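 further: A549 lung adenocarcinoma cells under basal conditions with no added stimulus; test concentration not given here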
Lefty1 = Lefty1 protein binding to printed compounds – biochemical, small-molecule microarray, 635/667 nm fluorescence, primary screen (AID 1139); settings: fluorescence 635/667, higher = more signal
[16] = tested on: wheat germ agglutinin (Triticum aestivum), Alexa647-labelled; test: Alexa647-WGA lectin binding to printed small molecules – biochemical, small-molecule microarray, 635/667 nm fluorescence, artefact control for SMM control-protein annotation, profiling panel (AID 1140); settings: WGA-A647 binding, 635 nm fluorescence, higher = more signal;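 further: score merges 667 nm feature emission with signal to noise over triplicate slides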
[17] = target: Luciferin 4-monooxygenase (Photinus pyralis) (UniProt P08659); test: inhibition of purified Photinus pyralis luciferase – biochemical, luminescence, purified enzyme, 2006 set, primary screen (AID 1141); settings: purified firefly luciferase, SteadyGlo luminescence, 30 min; higher = more signal, called active from +8 up or from −8 down;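 further: cell-free assay with purified firefly luciferase at 100 ng per well in PBS; test concentration not given here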
Luciferin 4-monooxygenase (Photinus pyralis), sequence (P08659 whole entry, looked up): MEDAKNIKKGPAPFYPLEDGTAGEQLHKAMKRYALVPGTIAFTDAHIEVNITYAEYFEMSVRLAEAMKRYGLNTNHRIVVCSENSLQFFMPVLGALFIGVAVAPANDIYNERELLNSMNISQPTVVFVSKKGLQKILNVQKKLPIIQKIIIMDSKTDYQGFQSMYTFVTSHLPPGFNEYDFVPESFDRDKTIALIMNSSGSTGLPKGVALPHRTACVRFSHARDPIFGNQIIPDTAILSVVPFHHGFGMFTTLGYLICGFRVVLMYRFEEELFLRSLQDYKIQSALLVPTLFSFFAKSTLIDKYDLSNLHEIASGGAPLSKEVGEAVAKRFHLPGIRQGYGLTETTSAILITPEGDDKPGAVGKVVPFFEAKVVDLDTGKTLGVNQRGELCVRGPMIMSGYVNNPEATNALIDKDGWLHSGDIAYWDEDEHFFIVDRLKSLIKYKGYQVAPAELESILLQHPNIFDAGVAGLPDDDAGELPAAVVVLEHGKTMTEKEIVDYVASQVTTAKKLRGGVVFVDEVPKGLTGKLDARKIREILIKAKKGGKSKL

Fibroblast growth factor 2 (Homo sapiens), sequence (P09038 whole entry, looked up): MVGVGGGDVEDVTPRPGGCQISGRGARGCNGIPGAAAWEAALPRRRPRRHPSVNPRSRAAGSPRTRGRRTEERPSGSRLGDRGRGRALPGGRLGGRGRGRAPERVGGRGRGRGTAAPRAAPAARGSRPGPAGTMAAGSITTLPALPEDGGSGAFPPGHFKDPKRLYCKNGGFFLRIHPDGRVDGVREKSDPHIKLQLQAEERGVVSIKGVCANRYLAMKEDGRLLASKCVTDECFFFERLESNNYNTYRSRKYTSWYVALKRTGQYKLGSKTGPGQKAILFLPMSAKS
Concanavalin-A (Canavalia ensiformis), sequence (P02866 whole entry, looked up): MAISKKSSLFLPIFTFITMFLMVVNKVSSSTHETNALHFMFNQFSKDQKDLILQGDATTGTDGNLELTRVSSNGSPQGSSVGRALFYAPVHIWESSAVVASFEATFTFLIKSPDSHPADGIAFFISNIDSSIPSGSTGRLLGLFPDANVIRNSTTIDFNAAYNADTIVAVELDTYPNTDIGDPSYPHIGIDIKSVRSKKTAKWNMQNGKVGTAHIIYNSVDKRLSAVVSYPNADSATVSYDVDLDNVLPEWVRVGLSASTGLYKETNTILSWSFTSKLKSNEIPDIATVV
Focal adhesion kinase 1 (Homo sapiens), sequence (Q05397 whole entry, looked up): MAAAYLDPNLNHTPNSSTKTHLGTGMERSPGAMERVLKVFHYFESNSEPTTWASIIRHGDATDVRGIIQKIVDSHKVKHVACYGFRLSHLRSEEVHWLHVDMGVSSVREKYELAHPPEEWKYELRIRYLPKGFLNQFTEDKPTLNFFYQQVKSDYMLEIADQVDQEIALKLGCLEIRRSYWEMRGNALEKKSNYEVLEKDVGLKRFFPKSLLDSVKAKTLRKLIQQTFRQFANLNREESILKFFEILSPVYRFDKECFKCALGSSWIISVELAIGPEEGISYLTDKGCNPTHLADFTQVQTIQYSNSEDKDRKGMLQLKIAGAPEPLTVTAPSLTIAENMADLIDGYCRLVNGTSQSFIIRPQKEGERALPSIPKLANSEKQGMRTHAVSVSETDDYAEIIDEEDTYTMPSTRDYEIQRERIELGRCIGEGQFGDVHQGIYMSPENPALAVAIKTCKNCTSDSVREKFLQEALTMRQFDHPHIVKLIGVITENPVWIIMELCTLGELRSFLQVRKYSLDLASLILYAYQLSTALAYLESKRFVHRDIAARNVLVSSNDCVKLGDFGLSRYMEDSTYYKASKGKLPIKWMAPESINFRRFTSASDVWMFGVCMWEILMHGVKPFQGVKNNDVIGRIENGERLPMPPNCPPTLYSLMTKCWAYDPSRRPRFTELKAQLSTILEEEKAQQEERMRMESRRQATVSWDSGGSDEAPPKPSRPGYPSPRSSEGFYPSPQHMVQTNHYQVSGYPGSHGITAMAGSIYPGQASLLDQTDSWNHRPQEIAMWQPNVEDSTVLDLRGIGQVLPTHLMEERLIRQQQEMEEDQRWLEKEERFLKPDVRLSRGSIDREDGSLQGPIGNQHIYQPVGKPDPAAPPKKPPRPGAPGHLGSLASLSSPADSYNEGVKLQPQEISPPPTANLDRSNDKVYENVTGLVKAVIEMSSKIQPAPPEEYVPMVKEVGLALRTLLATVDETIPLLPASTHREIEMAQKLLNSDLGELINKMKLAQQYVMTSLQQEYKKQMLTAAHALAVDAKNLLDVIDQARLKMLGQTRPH
Albumin (Bos taurus), sequence (P02769 whole entry, looked up): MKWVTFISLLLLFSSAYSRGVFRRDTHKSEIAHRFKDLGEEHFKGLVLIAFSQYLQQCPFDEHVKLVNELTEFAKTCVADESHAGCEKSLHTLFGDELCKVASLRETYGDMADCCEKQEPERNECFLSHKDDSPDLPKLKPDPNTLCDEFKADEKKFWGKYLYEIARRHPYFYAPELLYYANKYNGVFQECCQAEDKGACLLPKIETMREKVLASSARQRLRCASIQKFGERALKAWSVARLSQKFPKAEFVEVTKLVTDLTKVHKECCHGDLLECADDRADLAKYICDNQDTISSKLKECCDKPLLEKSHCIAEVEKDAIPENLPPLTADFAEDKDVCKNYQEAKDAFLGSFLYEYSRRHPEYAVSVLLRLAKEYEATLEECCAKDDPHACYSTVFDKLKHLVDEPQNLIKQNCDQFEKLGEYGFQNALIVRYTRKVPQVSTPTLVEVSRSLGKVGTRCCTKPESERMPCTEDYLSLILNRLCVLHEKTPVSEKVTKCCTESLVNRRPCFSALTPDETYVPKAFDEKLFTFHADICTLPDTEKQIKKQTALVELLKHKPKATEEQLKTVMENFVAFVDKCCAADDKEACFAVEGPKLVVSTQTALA
Follistatin (Homo sapiens), sequence (P19883 whole entry, looked up): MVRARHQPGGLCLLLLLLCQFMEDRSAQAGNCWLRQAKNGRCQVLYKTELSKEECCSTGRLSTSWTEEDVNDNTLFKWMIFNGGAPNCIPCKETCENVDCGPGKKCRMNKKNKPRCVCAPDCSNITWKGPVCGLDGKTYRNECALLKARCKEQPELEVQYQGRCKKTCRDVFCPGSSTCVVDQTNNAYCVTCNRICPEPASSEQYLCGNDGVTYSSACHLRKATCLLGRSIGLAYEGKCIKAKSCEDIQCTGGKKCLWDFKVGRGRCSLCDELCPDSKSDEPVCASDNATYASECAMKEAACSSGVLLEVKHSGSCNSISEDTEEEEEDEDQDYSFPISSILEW

| Structure (SMILES) | composite z-score (Albumin (Bos taurus)) | composite Z-score [1] | composite z-score [2] | composite z-score [3] | composite z-score [4] | composite z-score [5] | composite z-score [6] | composite z-score (Sam68 (KHDRBS1)) | composite z-score [7] | composite z-score [8] | composite z-score [9] | composite z-score [10] | composite z-score [11] | composite z-score [12] | composite z-score [13] | composite z-score [14] | z-score [15] | composite z-score (Lefty1) | composite z-score [16] | z-score [17] |
| --- | --- | --- | --- | --- | --- | --- | --- | --- | --- | --- | --- | --- | --- | --- | --- | --- | --- | --- | --- | --- |
| C=CC[C@@]1(C(=O)N(C)C)N=C(c2ccc(OCCCO)cc2)O[C@@H]1c1ccccc1CN=[N+]=[N-] | 0.738 | 0.153 (inactive) | 0.438 | 0.0674 | 0.397 | 2.48 | 0.71 | 1.33 | -0.201 | 1.12 | 2.69 | 1.22 | 0.188 | 0.985 | 1.36 | 1.83 | 3.32 | 0.561 | 1.12 | -0.84 (inactive) |
| CC[C@@H]1C=C(C(=O)O)[C@H](c2ccc(OC)cc2)N1S(=O)(=O)c1ccc(C)cc1 | 0.493 | 0.112 (inactive) | -0.061 | -0.173 | 0.852 | 2.55 | -0.388 | -0.815 | -0.377 | -0.0828 | -0.0418 | 0.521 | 0.359 | -0.342 | -0.055 | -0.477 | 0.0749 | 0.112 | 0.164 | 1.04 (inactive) |
| CCCN1C(=O)[C@@]2(c3ccc([N+](=O)[O-])cc3)CC(=O)N(CC34CC5CC(CC(C5)C3)C4)[C@@H]2c2ccc(CO)cc21 | 0.391 | -0.316 (inactive) | 0.056 | -0.199 | 0.302 | 0.634 | -0.193 | -0.83 | -0.229 | 0.0674 | -0.0371 | -1.01 | 0.195 | -0.171 | 1.23 | 1.12 | -0.284 | -0.0689 | -0.0176 | -0.366 (inactive) |
| C=CCOC(=O)[C@@H]1[C@H]2C(=O)O[C@H](c3ccccc3)[C@H](c3ccccc3)N2[C@H](c2ccc(OCCOC(=O)[C@H]3C[C@H]4C(=O)NCC(=O)N4[C@H]3c3cccc(OCCO)c3)cc2)[C@@]12C(=O)Nc1ccc(I)cc12 | -0.735 | 0.614 (inactive) | -0.006 | -0.06 | 0.636 | 1.96 | 0.397 | 1.3 | 1.02 | 1.19 | 2.5 | 1.19 | 0.919 | 0.438 | 1.38 | 1.64 | -1.09 | 1.34 | 0.734 | -1.06 (inactive) |
| COCCCNC(=O)[C@@]1(CCC(=O)OC(C)(C)C)COC(c2ccc(OCCCO)cc2)=N1 | 0.483 | 0.507 (inactive) | 0.133 | -0.0485 | 0.619 | 3 | 0.504 | 1.28 | -0.42 | 0.286 | 0.839 | 1.27 | 0.403 | 1.04 | 0.636 | 0.502 | -0.274 | -0.322 | 0.386 | 0.75 (inactive) |
| CCCCCC1=C2CNC(CC(C)C)(C(=O)OC)C=C2C(C)C1=O (stereo not given) | 0.624 | -0.378 (inactive) | 0.376 | 0.0453 | 0.495 | 1.9 | 0.602 | 1.18 | -0.861 | 0.232 | 0.654 | 1.17 | 1.61 | 0.955 | -0.127 | -0.544 | 0.326 | -0.145 | 0.955 | -0.0622 (inactive) |
| C=CCNC(=O)[C@H]1[C@@H]2C(=O)O[C@@H](c3ccccc3)[C@@H](c3ccccc3)N2[C@@H](c2ccc(OCCO)cc2)[C@]12C(=O)Nc1ccc(C#CC3(O)CCCCCC3)cc12 | 0.483 | 0.238 (inactive) | 0.257 | 0.0111 | 0.184 | 1.29 | 1.09 | 1.34 | 0.721 | 1.13 | 1.26 | 1.18 | 0.358 | 0.932 | 1.14 | 1.13 | 0.38 | 1.3 | 0.651 | -1.96 (inactive) |
| C=C(CCCC)C(=O)CC[C@H](OC(=O)c1ccccc1-c1ccccc1C(=O)O)c1ccc(OCCO)cc1 | 0.763 | -0.235 (inactive) | 0.184 | -0.185 | 0.573 | 1.2 | -0.0334 | 0.958 | 0.0139 | 0.969 | 0.321 | 0.632 | -0.0609 | 0.0905 | 0.571 | 1.26 | 0.128 | 1.1 | 0.708 | -1.95 (inactive) |
| C=C(C)[C@@H]1CC=C(C(O)C2C=CC3C(=O)N(C)C(=O)C3N2Nc2ccc([N+](=O)[O-])cc2[N+](=O)[O-])CC1 (stereo not given in full) | 0.689 | -0.37 (inactive) | 0.407 | 0.158 | 0.583 | 2.5 | 0.005 | 1.29 | 0.722 | 1.14 | 0.607 | 1.27 | 0.512 | 1 | 1.24 | -0.0675 | 1.88 | 0.424 | 0.799 | 0.511 (inactive) |
| O=C(NCCN1CCOCC1)[C@@H]1c2ccccc2C(=O)N(Cc2ccc(OC(F)(F)F)cc2)[C@H]1c1ccc(CO)cc1 | 0.816 | -0.265 (inactive) | -0.0976 | -0.0429 | 0.761 | 1.64 | -0.195 | 0.686 | -1.49 | -0.159 | 1.97 | 0.292 | 0.022 | -0.419 | 0.0596 | -1.23 | 2.22 | -0.332 | -0.109 | -0.408 (inactive) |
| O=C(NC1CC1)[C@@H]1c2ccccc2C(=O)N(Cc2ccc(OC(F)(F)F)cc2)[C@H]1c1ccc(CO)cc1 | 0.22 | 0.061 (inactive) | -0.1 | -0.0974 | 0.642 | 1.41 | -0.169 | 0.932 | -0.584 | -0.037 | -0.0809 | 0.836 | 0.234 | -1.39 | 0.664 | 0.668 | 1.39 | 0.39 | 0.331 | 1.12 (inactive) |
